# Laboratory results from PubChem BioAssay (NCATS).
# Inconclusive results are not listed. Entries that show only a call come without a potency. Activity calls are given as the source filed them. Unless noted, the call rests on the fitted dose curve.
# Experiments:
# [1] = target: Peroxisome proliferator-activated receptor delta (Homo sapiens) (UniProt Q03181); assay: qHTS assay for small molecule agonists of peroxisome proliferator-activated receptor delta signaling (AID 588534)
# How it was run: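 Titration series tested in agonist mode on beta-lactamase reporter cells; 18 hrs at 37 C after a 5 hr pre-incubation. Readout: CCF4 fluorescence, 2 hrs RT. Hill equation gives EC50 and maximal response.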
# [2] = Primary qHTS for inhibitors of SARS-S pseudo-typed particle cell entry (AID 1479145); details: outcome: dose series up to 57.1 µM unless noted; further: nearly all actives have a fitted effect of over 45% in size
# [3] = Primary qHTS for Huh7 cytotoxicity: counterscreen for inhibitors of MERS-S pseudotyped particle cell entry (AID 1479147); details: outcome: dose series up to 57.1 µM unless noted
# [4] = Primary qHTS for inhibitors of MERS-S pseudo-typed particle cell entry (AID 1479149); details: outcome: dose series up to 57.1 µM unless noted; further: nearly all actives have a fitted effect of over 60% in size
# [5] = Primary qHTS for Vero E6 cytotoxicity: counterscreen for inhibitors of SARS-S pseudo-typed particle cell entry (AID 1479150); details: outcome: dose series up to 57.1 µM unless noted
# [6] = Cytotoxicity counterscreen for inhibitors of SARS-CoV-2 cell entry (AID 1645845); details: outcome: dose series up to 57.1 µM unless noted; further: nearly all actives have a fitted effect of over 50% in size
# How it was run: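 After a 15 min room-temperature ATPLite 1step step, luminescence reflected ATP remaining in HEK293-ACE2 cells exposed to compound for 1 h plus 48 h at 37 C, with percent activity set by cell and no-cell controls.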
# [7] = Primary qHTS to identify inhibitors of SARS-CoV-2 cell entry (AID 1645846); details: SARS-CoV-2 pseudovirus cell entry assay, luminescence; activity change, negative = inhibition: at 57.1 µM (top of the series) unless noted; further: nearly all actives have a fitted effect of over 45% in size
# How it was run: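 Using luciferase-reporting pseudoviruses carrying Wuhan-Hu-1 spike, the screen tracks entry into stably ACE2-expressing cells over 48 hr. Activity is expressed relative to spike particles versus particles lacking any fusion protein.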
# [8] = KB-8-5-11 P-gp reporter qHTS against the NCATS DSHEA and TCM libraries (AID 1919977; active means well fitted curve in the direction sought with a large enough effect; an effect the other way counts as inactive or inconclusive)
# How it was run: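 Viability of drug-resistant KB-8-5-11 cells is measured by CellTiter-Glo luminescence following roughly 72 h treatment at 37C. Substances were titrated, with bortezomib as intraplate control.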
# [9] = qHTS profiling for inhibitors of Plasmodium falciparum (3D7) proliferation (AID 743322; call rule not given here;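 further: infected erythrocytes exposed to compound for 72 h before lysis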); details: P. falciparum 3D7 proliferation; at 28.7 µM (top of the series)
# How it was run: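 Parasite DNA was quantified by SYBR Green I fluorescence (ex 485, em 535 nm) after overnight lysis in saponin/Triton buffer at room temperature. Cultures at 0.3% parasitemia and 2.5% hematocrit were first exposed to compound for 72 h at 37 C; signals were normalised to artemisinin (0.29 uM) and vehicle wells.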
# [10] = qHTS profiling for inhibitors of Plasmodium falciparum (DD2) proliferation (AID 743323; call rule not given here); details: lower = more inhibition; at 28.7 µM (top of the series)
# How it was run: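 SYBR Green fluorescence (ex 485, em 535 nm) of lysed cultures gives parasite DNA content; wells normalized to artemisinin (0.29 uM) and DMSO controls. Infected red cells: 0.3% parasitemia, 2.5% hematocrit, 72 h, 37 C.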
# [11] = qHTS profiling for inhibitors of Plasmodium falciparum (HB3) proliferation (AID 743324; active means well fitted curve in the direction sought with a large enough effect; an effect the other way counts as inactive or inconclusive); details: Plasmodium falciparum HB3 blood-stage proliferation; at 28.7 µM (top of the series)
# How it was run: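 SYBR Green fluorescence (485 ex/535 em) of lysed cultures, incubated overnight at room temperature in the dark, quantifies parasite DNA. Infected erythrocytes at 0.3% parasitemia and 2.5% hematocrit were exposed 72 h; values normalized to DMSO and 0.29 uM artemisinin controls.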
# [12] = target: Glutathione peroxidase 1 (Homo sapiens) (UniProt P07203); assay: Primary qHTS Assay for Inhibitors of Recombinant Selenoprotein Glutathione Peroxidase 1 (GPX1) (AID 1845191; active means well fitted curve in the direction sought with a large enough effect; an effect the other way counts as inactive or inconclusive; further: nearly all actives have a fitted effect of over 65% in size; further: potency means the concentration at half of the fitted maximal effect)
# Sequence of Glutathione peroxidase 1 (Homo sapiens) (P07203 whole entry, looked up): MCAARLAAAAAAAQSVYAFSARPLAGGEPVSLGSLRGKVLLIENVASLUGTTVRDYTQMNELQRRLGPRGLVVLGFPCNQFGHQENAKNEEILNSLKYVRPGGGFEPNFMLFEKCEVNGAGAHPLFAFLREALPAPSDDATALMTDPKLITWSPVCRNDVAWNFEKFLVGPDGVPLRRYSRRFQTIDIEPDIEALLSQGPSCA
# How it was run: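 GPX1 10 nM, GR 100 nM, GSH 1 mM, NADPH 0.5 mM, CHP 0.5 mM (final). 30-min cpd preincubation, RT. Ex340/Em450 read t=0, t=15 min.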
# [13] = target: Phospholipid hydroperoxide glutathione peroxidase GPX4 (Homo sapiens) (UniProt P36969); assay: Primary qHTS Assay for Inhibitors of Recombinant Selenoprotein Glutathione Peroxidase 4 (GPX4) (AID 1845192; active means well fitted curve in the direction sought with a large enough effect; an effect the other way counts as inactive or inconclusive; further: nearly all actives have a fitted effect of over 65% in size; further: potency means the concentration at half of the fitted maximal effect)
# Sequence of Phospholipid hydroperoxide glutathione peroxidase GPX4 (Homo sapiens) (P36969 whole entry, looked up): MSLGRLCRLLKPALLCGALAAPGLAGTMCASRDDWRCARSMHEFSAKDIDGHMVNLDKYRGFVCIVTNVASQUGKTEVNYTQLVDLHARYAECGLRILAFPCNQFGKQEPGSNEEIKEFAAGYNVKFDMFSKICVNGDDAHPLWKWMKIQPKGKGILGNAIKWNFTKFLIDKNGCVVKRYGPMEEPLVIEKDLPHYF
# How it was run: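 qHTS, GR-coupled: GPX4 200 nM + cpd 30 min RT → GSH 1 mM, NADPH 0.5 mM, GR 100 nM → CHP 0.5 mM start; fluor 340/450 at t0 and t15 min; no-enzyme wells as control.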
# [14] = VSVG counterscreen qHTS to identify inhibitors of SARS-CoV-2 cell entry (AID 1645847); further: potency means the concentration at half of the fitted maximal effect; nearly all actives have a fitted effect of over 65% in size
# How it was run: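 Entry of VSV-G pseudotyped particles into human ACE2-expressing HEK293 cells was measured by luciferase luminescence 48 h after infection, with compound added 1 h beforehand.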
# [15] = target: Bile acid receptor (Homo sapiens) (UniProt Q96RI1); assay: qHTS assay for small molecule agonists of farnesoid X receptor signaling (AID 588527); details: HEK293T FXR-UAS-bla, beta-lactamase ratio, 16 h; stronger effect = higher value
# Sequence of Bile acid receptor (Homo sapiens) (Q96RI1 whole entry, looked up): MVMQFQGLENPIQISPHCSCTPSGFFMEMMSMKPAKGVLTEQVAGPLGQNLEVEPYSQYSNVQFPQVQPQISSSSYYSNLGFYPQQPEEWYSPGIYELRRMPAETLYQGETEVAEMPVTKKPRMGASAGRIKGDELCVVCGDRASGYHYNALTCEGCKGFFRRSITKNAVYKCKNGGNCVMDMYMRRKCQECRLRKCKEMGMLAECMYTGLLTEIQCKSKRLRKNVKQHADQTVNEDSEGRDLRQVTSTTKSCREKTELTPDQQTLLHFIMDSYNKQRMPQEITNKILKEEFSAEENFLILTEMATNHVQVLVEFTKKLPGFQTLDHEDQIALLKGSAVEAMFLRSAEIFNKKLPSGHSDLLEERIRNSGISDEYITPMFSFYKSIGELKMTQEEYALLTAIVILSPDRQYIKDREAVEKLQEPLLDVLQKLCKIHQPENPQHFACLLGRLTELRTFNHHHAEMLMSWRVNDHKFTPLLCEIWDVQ
# How it was run: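 FXR-UAS-bla HEK293T, 10% dialyzed FBS; cpds up to 92 uM titration, 16 h 37 C; CCF4 dye 2 h RT; fluorescence. Normalized to chenodeoxycholic acid 100 uM (100%) and DMSO (0%); Hill fit gives EC50, efficacy.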
# Sequence of Peroxisome proliferator-activated receptor delta (Homo sapiens) (Q03181 whole entry, looked up): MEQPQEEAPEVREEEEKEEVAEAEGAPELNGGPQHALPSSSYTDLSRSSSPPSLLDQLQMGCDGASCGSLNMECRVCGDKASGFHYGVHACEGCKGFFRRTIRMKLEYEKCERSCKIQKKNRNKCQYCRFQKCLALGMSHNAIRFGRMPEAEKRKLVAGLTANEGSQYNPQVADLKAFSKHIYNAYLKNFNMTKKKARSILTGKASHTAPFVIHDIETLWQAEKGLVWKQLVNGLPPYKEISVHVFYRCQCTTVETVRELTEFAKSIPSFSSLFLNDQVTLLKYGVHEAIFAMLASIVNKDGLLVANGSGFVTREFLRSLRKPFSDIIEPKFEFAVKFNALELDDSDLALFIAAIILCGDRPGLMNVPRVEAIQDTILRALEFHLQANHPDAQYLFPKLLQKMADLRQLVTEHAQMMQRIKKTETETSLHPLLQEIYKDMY
compound,measurement,setting,value
Cc1ccc(S(=O)(=O)O)cc1C,outcome,[1],inactive
same,Potency,[2],inactive
same,Potency,[3],inactive
same,Potency,[4],inactive
same,Potency,[5],inactive
same,Potency,[6],inactive
CC1=C(/C=C/C(C)=C/C=C/C(C)=C/CO)C(C)(C)CCC1,outcome,[1],inactive
same,Potency,[2],inactive
same,Potency,[3],inactive
same,Potency,[4],inactive
same,Potency,[5],inactive
same,Potency,[6],inactive
same,"activity change, negative = inhibition",[7],-23.2%
same,Potency,[8],inactive
OB1OCc2cc(F)ccc21,remaining parasite growth % (stronger effect = lower value),[9],85.7%
same,"activity, percent of control",[10],91.5%
same,"remaining proliferation (% of control), lower = more inhibition",[11],40.3%
same,Potency,[2],inactive
same,Potency,[3],inactive
same,Potency,[4],inactive
same,Potency,[5],inactive
same,Potency,[6],inactive
same,"activity change, negative = inhibition",[7],-25.6%
Fc1cccc(Br)c1NC1=NCCN1,Potency,[2],inactive
same,Potency,[3],inactive
same,Potency,[4],inactive
same,Potency,[5],inactive
same,Potency,[6],inactive
same,Potency,[12],inactive
same,Potency,[13],inactive
CO[C@@H]1[C@H](C)OC(O[C@H]2CC(Oc3cc4cc5c(c(O)c4c(O)c3C)C(=O)[C@@H](OC3C[C@@H](OC4C[C@H](OC6C[C@](C)(O)[C@@H](OC(C)=O)[C@H](C)O6)[C@@H](O)[C@H](C)O4)[C@H](O)[C@@H](C)O3)[C@H]([C@@H](OC)C(=O)[C@@H](O)[C@H](C)O)C5)O[C@@H](C)[C@H]2OC(C)=O)C[C@@H]1O (some centres not stated),Potency,[2],inactive
same,Potency,[3],inactive
same,Potency,[4],inactive
same,Potency,[5],inactive
same,Potency,[6],inactive
same,Potency,[14],0.0482 µM (active)
same,Potency,[12],inactive
COC1(O[C@H]2CC[C@H]3[C@@H]4CC[C@H]5C[C@@H]6S[C@@H]6C[C@]5(C)[C@H]4CC[C@]23C)CCCC1,Potency,[2],inactive
same,Potency,[3],inactive
same,Potency,[4],inactive
same,Potency,[5],inactive
same,Potency,[6],inactive
same,Potency,[7],inactive
same,Potency,[12],inactive
same,Potency,[13],inactive
OC[C@H]1O[C@@](CO)(O[C@H]2O[C@H](CO)[C@@H](O)[C@H](O)[C@H]2O)[C@@H](O)[C@@H]1O,activation,[15],-1.48% (inactive)
same,outcome,[1],inactive
same,Potency,[2],inactive
same,Potency,[3],inactive
same,Potency,[4],inactive
same,Potency,[5],inactive
same,Potency,[6],inactive
O=c1ccc2cc(O[C@@H]3O[C@H](CO)[C@H](O)[C@H](O)[C@H]3O)c(O)cc2o1,Potency,[2],inactive
same,Potency,[3],inactive
same,Potency,[4],inactive
same,Potency,[5],inactive
same,Potency,[6],inactive
same,Potency,[7],inactive
same,Potency,[12],16.1 µM (active)
same,Potency,[13],25.5 µM (active)
O=C(O)[C@H](O)[C@@H](O)[C@H](O)[C@H](O)CO,outcome,[1],inactive
same,Potency,[2],inactive
same,Potency,[3],inactive
same,Potency,[4],inactive
same,Potency,[5],inactive
same,Potency,[6],inactive
same,Potency,[7],inactive
